# Source: ChEMBL document CHEMBL1157539, “Thousands of chemical starting points for antimalarial lead identification” (Nature, 2010)
# Key:
# Type in all cases: functional
# [1] = test system: Plasmodium falciparum; assay: GSK_TCMDC: Inhibition of Plasmodium falciparum 3D7 in whole red blood cells, using parasite LDH activity as an index of growth. Test compounds present at 2uM
# [2] = test system: Plasmodium falciparum; assay: GSK_TCMDC: Inhibition of Plasmodium falciparum Dd2 in whole red blood cells, using parasite LDH activity as an index of growth. Test compounds present at 2uM
# [3] = test system: HepG2; assay: GSK_TCMDC: Percent inhibition of human HepG2 cell line. Test compounds present at 10uM.
compound,measurement,setting,value
O=C(C=Cc1ccc(F)cc1)N1CCN(S(=O)(=O)c2ccc(Cl)cc2)CC1,Inhibition,[1],91%
same,Inhibition,[2],93%
same,Inhibition,[3],10%
CN1CCN(CCCNCc2ccccc2-c2cccc(CNCc3ccc4c(c3)OCO4)c2)CC1.O=C(O)C(F)(F)F,Inhibition,[1],100%
same,Inhibition,[2],7%
same,Inhibition,[3],34%
C=CCOC(=O)O[C@@H]1[C@@H](OC(=O)OCC=C)[C@@H](OC)O[C@H](COC(c2ccccc2)(c2ccccc2)c2ccccc2)[C@H]1OC(=O)OCC=C,Inhibition,[1],95%
same,Inhibition,[2],96%
same,Inhibition,[3],5%
NC1CCN(Cc2ccc(-c3ccc(-c4nc5cc(F)ccc5[nH]4)s3)cc2)C1.O=C(O)C(F)(F)F (configuration not stated),Inhibition,[1],100%
same,Inhibition,[2],98%
same,Inhibition,[3],32%
Cc1cccc2nc(-c3ccc(-c4ccc(NC(=O)CN5CCN(C)CC5)cc4)cc3)[nH]c12,Inhibition,[1],100%
same,Inhibition,[2],83%
same,Inhibition,[3],29%
NS(=O)(=O)c1ccc(CNc2ccc3ncc(-c4ccc(OC(F)(F)F)cc4)n3n2)cc1,Inhibition,[1],97%
same,Inhibition,[2],99%
same,Inhibition,[3],10%
Cc1cccc(Cl)c1S(=O)(=O)Nc1cccc(CCN2CCC(N3CCCCC3)CC2)c1,Inhibition,[1],91%
same,Inhibition,[2],18%
same,Inhibition,[3],34%
Cc1cc(-c2ccc3c(c2)CCN(CCC2CCC(NC(=O)/C=C/c4cccc(F)c4)CC2)CC3)on1.Cl (configuration not stated),Inhibition,[1],95%
same,Inhibition,[2],19%
same,Inhibition,[3],23%
COc1ccc(Cn2c(Nc3cccc(C(F)(F)F)c3)nc3cc(C(=O)NC4CC4)cnc32)cc1Cl,Inhibition,[1],94%
same,Inhibition,[2],96%
same,Inhibition,[3],0%
Cc1noc(-c2ccc(NC[C@@H](C)NC[C@H](O)c3cccc(Cl)c3)cc2)n1,Inhibition,[1],97%
same,Inhibition,[2],84%
same,Inhibition,[3],11%
C#C[C@H]1O[C@@H](n2cnc3c(Nc4cc(Br)cc(C(F)(F)F)c4)ncnc32)[C@H](O)[C@@H]1O,Inhibition,[1],94%
same,Inhibition,[2],56%
same,Inhibition,[3],21%
CCOc1cc(NC(=O)Nc2ccnc3ccccc23)cc(OC)c1.Cl,Inhibition,[1],98%
same,Inhibition,[2],73%
same,Inhibition,[3],0%
Cc1ccc(NC(=O)c2ccc3ncccc3c2)cc1OC1CCN(CCC(C)C)CC1.O=C(O)C(F)(F)F,Inhibition,[1],94%
same,Inhibition,[2],48%
same,Inhibition,[3],2%
CN1CCN(CCCN(Cc2csc(-c3ccc(CNCc4ccccc4)cc3)n2)S(=O)(=O)c2cccc3cccnc23)CC1.O=C(O)C(F)(F)F,Inhibition,[1],89%
same,Inhibition,[2],32%
same,Inhibition,[3],5%
CC(C)C[C@@H]1C(=O)N[C@H](C2Cc3ccccc3C2)C(=O)N1[C@@H](C(=O)O)c1ccc(F)cc1F,Inhibition,[1],98%
same,Inhibition,[2],0%
same,Inhibition,[3],10%
Cc1cc(C)c(C)c(S(=O)(=O)N2CCCCC(c3ccc(F)c(F)c3)=N2)c1C,Inhibition,[1],86%
same,Inhibition,[2],60%
same,Inhibition,[3],5%
NC(=O)C1CCN(Cc2cccc(-c3cccc(-c4nc5cc(C(F)(F)F)ccc5[nH]4)c3)c2)CC1.O=C(O)C(F)(F)F,Inhibition,[1],100%
same,Inhibition,[2],100%
same,Inhibition,[3],16%
COC(=O)c1ccc2[nH]cc(C3CCN(CCC4CCN(C(=O)/C=C/c5ccc(Cl)c(Cl)c5)CC4)CC3)c2c1,Inhibition,[1],97%
same,Inhibition,[2],59%
same,Inhibition,[3],24%
FC(F)(F)c1cccnc1N1CCC(Nc2nc3cc(Cl)ccc3[nH]2)CC1,Inhibition,[1],93%
same,Inhibition,[2],39%
same,Inhibition,[3],32%
CCNC(=O)Nc1ccc(-c2cccc(-c3nc4cccc(C)c4[nH]3)c2)cc1,Inhibition,[1],91%
same,Inhibition,[2],34%
same,Inhibition,[3],16%
CC(C(=O)Nc1ccc(Br)cc1Br)N1CCN(C(=O)c2ccco2)CC1 (configuration not stated),Inhibition,[1],91%
same,Inhibition,[2],84%
same,Inhibition,[3],3%
CN1Cc2cc(NC(=O)/C=C/c3ccccc3Cl)ccc2C(C)(C)C1.Cl,Inhibition,[1],99%
same,Inhibition,[2],96%
same,Inhibition,[3],12%
CN(C)c1ccc(CN2CCCCC(NC(=O)c3cc(-c4ccccc4F)cs3)C2)cc1.O=C(O)C(F)(F)F (configuration not stated),Inhibition,[1],100%
same,Inhibition,[2],28%
same,Inhibition,[3],13%
O=C(Nc1ccc(-c2cccc(-c3nc4cc(C(F)(F)F)ccc4[nH]3)c2)cc1)c1ccoc1,Inhibition,[1],96%
same,Inhibition,[2],13%
same,Inhibition,[3],52%
CS(=O)(=O)N(c1ccc(F)cc1)c1cc(C(=O)N[C@@H](Cc2ccccc2)[C@H](O)CNCc2cccc(C(F)(F)F)c2)cc(N2CCCC2=O)c1.O=CO,Inhibition,[1],91%
same,Inhibition,[2],65%
same,Inhibition,[3],0%
CC(C)(C)c1ccc(CN2CCC(NC(=O)c3ccc(-c4cccc(F)c4)s3)CC2)cc1.O=C(O)C(F)(F)F,Inhibition,[1],92%
same,Inhibition,[2],24%
same,Inhibition,[3],35%
Nc1ncc(-c2ccc(F)cc2)c2ccc(-c3cccc(F)c3)cc12,Inhibition,[1],99%
same,Inhibition,[2],89%
same,Inhibition,[3],34%
O=C(Nc1ccc2ccccc2c1)c1ccc(CN2CCC(Cc3ccccc3)CC2)cc1,Inhibition,[1],95%
same,Inhibition,[2],10%
same,Inhibition,[3],38%
Cc1nc(N)nc(N)c1-c1cccc(Cl)c1,Inhibition,[1],88%
same,Inhibition,[2],0%
same,Inhibition,[3],60%
